In PubChem BioAssay AID1159580 (chemical genetic matrix, 2015):
The whole screen tested about 5,500 compounds, of which about 2,000 (36%) were called active. Not shown: some 18% with an inconclusive outcome. Rule as the data show it: active = normalized growth mostly below about 0.91 (no sharp cut-off); inconclusive = no clear call, values can overlap the other calls; inactive = mostly above about 0.92. Some of the results follow.

Assay: chemical genetic growth profiling, strain panel (AID 1159580);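 also: tested at 20 µM; growth read once vehicle control cultures reached saturation at 30 °C; 1 = growth at the plate median or of vehicle wells; lower values mean less growth of the strain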
Conditions: growth OD

Measured: normalized growth

CC(=O)OCC1=C(C(=O)O)N2C(=O)[C@@H](NC(=O)CCCC(N)C(=O)O)C2SC1 (some centres not stated)
inactive: S. cerevisiae deletion strains, locus YJR075W, strain HOC1, hits give low values 1.05 | S. cerevisiae deletion strains, locus YKL009W, strain mrt4, hits give low values 0.996 | S. cerevisiae deletion strains, locus YKL068W, hits give low values 1 | S. cerevisiae deletion strains, locus YKL085W, strain MDH1 (second series), hits give low values 0.995 | S. cerevisiae deletion strains, locus YKL085W, strain MDH1, hits give low values 0.995 | S. cerevisiae deletion strains, locus YKL160W, strain elf1, hits give low values 0.998 | S. cerevisiae deletion strains, locus YKL190W, strain CNB1, hits give low values 1.01 | S. cerevisiae deletion strains, locus YKR001C, strain vps1, hits give low values 1.03 | S. cerevisiae deletion strains, locus YKR026C, strain gcn3, hits give low values 0.969 | S. cerevisiae deletion strains, locus YKR091W, strain srl3, hits give low values 0.999 | S. cerevisiae deletion strains, locus YLL001W, strain dnm1, hits give low values 0.973 | S. cerevisiae deletion strains, locus YLL026W, hits give low values 0.996 | S. cerevisiae deletion strains, locus YLL041C, strain sdh2, hits give low values 0.993 | S. cerevisiae deletion strains, locus YLR027C, strain aat2, hits give low values 0.998 | S. cerevisiae deletion strains, locus YLR039C, strain RIC1, hits give low values 1.02 | S. cerevisiae deletion strains, locus YLR058C, strain SHM2, hits give low values 1.02 | S. cerevisiae deletion strains, locus YLR102C, strain apc9, hits give low values 0.997 | S. cerevisiae deletion strains, locus YLR113W, strain HOG1, hits give low values 1.01 | S. cerevisiae deletion strains, locus YLR221C, strain rsa3, hits give low values 0.994 | S. cerevisiae deletion strains, locus YLR258W, strain gsy2, hits give low values 1.02 | S. cerevisiae deletion strains, locus YLR262C, strain YPT6 (second series), hits give low values 0.978 | S. cerevisiae deletion strains, locus YLR262C, strain YPT6, hits give low values 1.02 | S. cerevisiae deletion strains, locus YLR268W, strain sec22, hits give low values 1.01 | S. cerevisiae deletion strains, locus YLR320W, strain mms22, hits give low values 1.01 | S. cerevisiae deletion strains, locus YLR330W, strain CHS5, hits give low values 1.01 | S. cerevisiae deletion strains, locus YLR342W, strain FKS1 (second series), hits give low values 1.04 | S. cerevisiae deletion strains, locus YLR342W, strain FKS1, hits give low values 1.01 | S. cerevisiae deletion strains, locus YLR357W, strain rsc2, hits give low values 0.99 | S. cerevisiae deletion strains, locus YLR370C, strain arc18, hits give low values 1.01 | S. cerevisiae deletion strains, locus YLR371W, strain rom2, hits give low values 1.01 | S. cerevisiae deletion strains, locus YLR384C, strain iki3, hits give low values 0.994 | S. cerevisiae deletion strains, locus YLR418C, strain cdc73, hits give low values 1 | S. cerevisiae deletion strains, locus YML016C, strain PPZ1, hits give low values 1.01 | S. cerevisiae deletion strains, locus YML032C, strain rad52, hits give low values 1.02 | S. cerevisiae deletion strains, locus YML120C, strain ndi1, hits give low values 0.996 | S. cerevisiae deletion strains, locus YML124C, strain tub3, hits give low values 1 | S. cerevisiae deletion strains, locus YMR058W, strain fet3, hits give low values 0.994 | S. cerevisiae deletion strains, locus YMR078C, strain ctf18, hits give low values 1 | S. cerevisiae deletion strains, locus YMR125W, strain sto1, hits give low values 0.996 | S. cerevisiae deletion strains, locus YMR129W, hits give low values 0.988 | S. cerevisiae deletion strains, locus YMR205C, strain PFK2, hits give low values 1.02 | S. cerevisiae deletion strains, locus YMR223W, strain ubp8, hits give low values 1.04 | S. cerevisiae deletion strains, locus YMR231W, strain pep5, hits give low values 0.988 | S. cerevisiae deletion strains, locus YMR263W, strain SAP30, hits give low values 1.04 | S. cerevisiae deletion strains, locus YMR307W, strain GAS1, hits give low values 0.987 | S. cerevisiae deletion strains, locus YNL067W, strain RPL9B, hits give low values 1.01 | S. cerevisiae deletion strains, locus YNL071W, strain lat1, hits give low values 1.01 | S. cerevisiae deletion strains, locus YNL128W, strain TEP1, hits give low values 1.01 | S. cerevisiae deletion strains, locus YNL153C, strain GIM3, hits give low values 1.03 | S. cerevisiae deletion strains, locus YNL183C, strain NPR1, hits give low values 0.946 | S. cerevisiae deletion strains, locus YNL209W, strain ssb2, hits give low values 0.998 | S. cerevisiae deletion strains, locus YNL233W, strain BNI4, hits give low values 1.02 | S. cerevisiae deletion strains, locus YNL248C, strain rpa49, hits give low values 0.996 | S. cerevisiae deletion strains, locus YNL250W, strain rad50, hits give low values 1 | S. cerevisiae deletion strains, locus YNL271C, strain bni1, hits give low values 0.998 | S. cerevisiae deletion strains, locus YNL298W, strain CLA4, hits give low values 1.02 | S. cerevisiae deletion strains, locus YNL307C, strain MCK1, hits give low values 1.01 | S. cerevisiae deletion strains, locus YNL322C, strain KRE1 (second series), hits give low values 0.99 | S. cerevisiae deletion strains, locus YNL322C, strain KRE1, hits give low values 1.01 | S. cerevisiae deletion strains, locus YNR049C, strain mso1, hits give low values 0.996 | S. cerevisiae deletion strains, locus YNR052C, strain pop2, hits give low values 1.02 | S. cerevisiae deletion strains, locus YOL006C, strain TOP1, hits give low values 1 | S. cerevisiae deletion strains, locus YOL012C, strain htz1 0.841 | S. cerevisiae deletion strains, locus YOL147C, strain pex11, hits give low values 0.997 | S. cerevisiae deletion strains, locus YOR001W, strain rrp6, hits give low values 0.998 | S. cerevisiae deletion strains, locus YOR061W, strain CKA2, hits give low values 1.01 | S. cerevisiae deletion strains, locus YOR069W, strain VPS5, hits give low values 1 | S. cerevisiae deletion strains, locus YOR070C, strain gyp1, hits give low values 0.995 | S. cerevisiae deletion strains, locus YOR080W, strain dia2, hits give low values 1 | S. cerevisiae deletion strains, locus YOR083W, strain WHI5, hits give low values 0.993 | S. cerevisiae deletion strains, locus YOR106W, strain vam3, hits give low values 0.999 | S. cerevisiae deletion strains, locus YOR136W, strain idh2, hits give low values 1 | S. cerevisiae deletion strains, locus YOR144C, strain elg1, hits give low values 0.99 | S. cerevisiae deletion strains, locus YOR184W, strain ser1, hits give low values 1.02 | S. cerevisiae deletion strains, locus YOR231W, strain MKK1, hits give low values 1 | S. cerevisiae deletion strains, locus YOR265W, strain rbl2, hits give low values 0.993 | S. cerevisiae deletion strains, locus YOR270C, strain vph1, hits give low values 1.08 | S. cerevisiae deletion strains, locus YOR290C, strain snf2, hits give low values 0.973 | S. cerevisiae deletion strains, locus YOR316C, strain cot1, hits give low values 0.994 | S. cerevisiae deletion strains, locus YPL051W, strain arl3, hits give low values 0.99 | S. cerevisiae deletion strains, locus YPL055C, strain LGE1, hits give low values 1.03 | S. cerevisiae deletion strains, locus YPL078C, strain atp4, hits give low values 0.994 | S. cerevisiae deletion strains, locus YPL106C, strain sse1, hits give low values 0.981 | S. cerevisiae deletion strains, locus YPL240C, strain hsp82, hits give low values 1.01 | S. cerevisiae deletion strains, locus YPL241C, strain CIN2, hits give low values 1.01 | S. cerevisiae deletion strains, locus YPL256C, strain CLN2, hits give low values 0.967 | S. cerevisiae deletion strains, locus YPR119W, strain clb2, hits give low values 1 | S. cerevisiae deletion strains, locus YPR141C, strain kar3, hits give low values 1 | S. cerevisiae deletion strains, locus YPR163C, strain tif3, hits give low values 1 | S. cerevisiae deletion strains, locus YPR167C, strain met16, hits give low values 1 | S. cerevisiae deletion strains, strain wtn01, hits give low values 1 | S. cerevisiae strains, strain wild type, hits give low values 1.02
